# Compounds with a hit are over-represented: about 2.4% of the library has one in this group of screens.
# TLR9-MyD88 block: inhibitors of TLR9-MyD88 association in cells, primary screen, cell-based, CHO, BLA complementation, fluorescence. Toll-like receptor 9 (Homo sapiens) + Myeloid differentiation primary response protein …. CCF4 FRET ratio. inhibition, % at 4.98 µM. 0.21% of 340,000 active. AID 504734, 2011;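 active means inhibition above the mean over all tested compounds plus 3 SD, cut at about 21% in these data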;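 further: 0% = DMSO only wells and 100% = clavulanate BLA inhibitor control wells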
# HSF-1 act: HSF-1 activators, primary screen, NIH3T3-HGL cells, MG132 stress, luminescence, single point; NIH3T3-HGL HSF-1 luciferase reporter, 8 h; 100% = twice DMSO control signal; activation, % at 9 µM; 1.7% of 300,000 active;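 active means mean replicate activation of at least 50% with a set share of replicates each reaching 50%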;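 further: 0% = median of the neutral control wells and 100% = twice that signal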
# NOD2-RIPK2 inh: NOD2-RIPK2 binding disruptors in cells, primary screen, fluorescence, CHO cells, BLA complementation. Receptor-interacting serine/threonine-protein kinase 2 (Homo sapiens), O43353. CCF4 ratio. inhibition, % at 4.98 µM. 0.38% of 360,000 active. AID 624267, 2012; in the data active means inhibition above about 21%;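 further: 0% = vehicle only and 100% = reference blocker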
# TLR4 MyD88 comp: inhibitors of TLR4-MyD88 association in cells, primary screen, cell-based, HeLa CL3-4, BLA complementation, FRET ratio; Toll-like receptor 4 (Homo sapiens) + Myeloid differentiation primary response protein …; HeLa CL3-4 TLR4/MyD88 BLA complementation; inhibition, % at 8.4 µM; 0.18% of 200,000 active; AID 861, 2007; in the data active means inhibition above about 25%;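 further: 0% = vehicle and 100% = reference inhibitor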
# HSF1 inhib: HSF1 inhibitors in luciferase reporter cells, primary screen, cell-based, NIH3T3, luminescence; NIH3T3-HGL HSE-luciferase, MG132-induced, luminescence 8 h; hits give low values; activity change, negative = inhibition, % at 7.5 µM (by protocol); 0.77% of 300,000 active;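 active means more than half of replicate wells show activity change below -50%, luminescence cut by over half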;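 further: luciferase reports HSF-1 transcriptional activity via heat shock element; 0% = median of DMSO wells and -100% = zero luminescence signal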
# Numbers without * were called inactive; ? = inconclusive; . = no result shown.
SMILES,TLR9-MyD88 block,HSF-1 act,NOD2-RIPK2 inh,TLR4 MyD88 comp,HSF1 inhib
CCCC(=O)N1CCN(c2ccc(NC(=O)c3cccs3)cc2)CC1,-3.5,52.7*,5.4,-10.0,29.8
O=C(Nc1ccc(N2CCOCC2)c(Cl)c1)c1ccc([N+](=O)[O-])o1,7.5,140.6*,2.4,14.7,108.0
O=C(Nc1cccc(C(=O)O)c1)/C(=C\c1ccc2c(c1)OCO2)NC(=O)c1ccccc1Cl,6.5,-12.9,-1.4,.,-16.3
CC(C)NC(=O)N(C)C[C@@H]1Oc2c(NC(=O)Nc3ccccc3)cccc2C(=O)N([C@H](C)CO)C[C@H]1C,-2.5,.,2.1,.,.
CNC(=O)c1ccc(CN(C)C(=O)c2cccc(S(=O)(=O)N3CCc4ccccc4C3)c2)cc1,-15.0,.,0.4,.,.
C[C@H]1CN([C@@H](C)CO)S(=O)(=O)c2ccc(Br)cc2O[C@@H]1CN(C)C(=O)Cc1ccccc1,-5.7,.,-0.6,.,.
Nc1ccccc1SC/C=C/CSc1ccccc1N,4.6,32.5,-5.2,.,2.1
COc1ccc(CC(=O)N2CCc3ccccc3C2)cc1,-13.6,28.6,-8.4,.,6.4
Cc1cc(NCc2ccccn2)n2ncc(-c3ccc(Cl)cc3)c2n1,.,52.5*,-0.8,.,27.8
COc1ccc(S(=O)(=O)NCCCn2ccnc2)cc1Cl,-1.1,-1.8,0.9,.,-8.1
Cc1cc(C(=O)COC(=O)Cc2n[nH]c(=O)c3ccccc23)c(C)n1-c1ccc2c(c1)OCCO2,0.5,-57.9,-4.2,-20.3,-57.2*
COc1ccc(S(=O)(=O)N2CCCCCC2)cc1C(=O)OCC(=O)NC1CCS(=O)(=O)C1 (centres undefined),1.9,.,8.4,.,.
O=S(=O)(CC(CN1CCCCC1)N1CCCCC1)c1ccc2ccccc2c1 (centres undefined),-9.7,90.1*,1.6,7.2,53.7
Cc1ccc(-n2cc(C(=O)c3ccccc3O)cn2)cc1,-5.1,-79.1,3.2,8.7,-77.0*
O=C(N[C@@H](Cc1ccccc1)C(=O)NC1CC1)c1ccc(Cl)cc1,15.5,-6.6,-8.0,.,4.2
CCOC(=O)c1nnn(CC(=O)NC(=O)Nc2ccc(F)cc2)c1C(=O)OCC,6.4,-78.5,-9.3,0.4,-71.6*
CC1=CC(=C2C(=O)c3ccccc3C2=O)C=C(C)N1C,-8.5,22.8,4.2,-5.4,13.7
CCc1ccc(C(=O)Cc2cc3cccc(OC)c3oc2=O)cc1,8.0,79.8*,-6.0,.,35.7
CCCC[C@@H]1C[C@H]1[C@@H](NC(=O)c1cccs1)c1ccc(Cl)cc1,.,-5.0,.,3.4,7.2
Cn1c(SCC(=O)NNC(=O)Nc2ccc(Cl)cc2)nnc1-c1ccccc1,.,55.5*,.,.,14.8
COc1ccc(NC(=O)COc2ccc3c(c2)OCO3)cc1,-8.1,-31.6,0.0,.,-21.0
O=C(OCC(=O)N1CCc2ccccc2C1)c1cccs1,0.6,80.1*,-3.9,8.4,55.0
O=C(Nc1ccnn1C1CCN(Cc2cc(Cl)ccc2O)CC1)C1CC1,12.4,-9.4,-4.4,.,5.8
O=C(NC(=S)N1CCN(c2ccc(F)cc2)CC1)c1cccs1,-2.9,103.5*,-0.2,-7.4,38.0
O=C(O)c1ccc(S(=O)(=O)NN=Cc2c[nH]c3ccccc23)cc1,2.9,.,-10.8,.,.
SMILES,TLR9-MyD88 block,HSF-1 act,NOD2-RIPK2 inh,TLR4 MyD88 comp,HSF1 inhib
Cc1cc(C)cc(NC(=O)c2ccc([N+](=O)[O-])o2)c1,.,?,-7.8,25.0,40.5
Cc1ccc(N2CC(C(=O)Nc3nc4ccc(S(C)(=O)=O)cc4s3)CC2=O)cc1 (centres undefined),6.2,-83.6,-4.1,.,-80.0*
COC(=O)c1ccc2c(=O)n(CC3CCCO3)c(SCC(=O)Nc3ccccc3OC)nc2c1 (centres undefined),-12.6,55.1*,4.4,2.9,27.5
O=C(NC1=NN(c2ccccc2)CC1)Nc1ccccc1F,2.4,29.5,0.4,.,28.5
COCCOC(=O)c1[nH]c2c(c1C)C(=O)C(C(=O)OC)C(C)C2 (centres undefined),-0.6,42.3,-4.2,-3.3,18.6
COc1ccc(N2CCN(C(=O)COC(=O)c3ccc(C)o3)CC2)cc1,-10.2,-1.3,7.1,.,-0.4
COc1cccc(/C=N/Nc2nc(-c3cccnc3)nc3ccccc23)c1,2.8,1.4,-3.6,.,1.4
CCOC(=O)CNc1c(-c2ccc(O)cc2)nc2ccc(Cl)cn12,8.9,72.4*,0.9,-16.2,61.8
COc1ccccc1COC(=O)C(NC(=O)c1ccc(C)cc1)C(C)C (centres undefined),-8.1,.,5.0,.,.
NNc1nc2c(-c3ccc(F)cc3)nnn2c2ccccc12,11.2,34.3,-0.4,8.7,42.7
O=C(Nc1c(S(=O)(=O)c2ccc(Cl)cc2)csc1Br)c1ccccc1Cl,-7.9,54.3*,-8.4,.,7.6
CCCCC(=O)Nc1ccc(C(=O)NCCc2ccc(S(N)(=O)=O)cc2)cc1,6.2,-72.6,1.2,3.1,-67.7*
COc1ccc(Cl)cc1NC(=O)CC(=O)Nc1cc(Cl)ccc1OC,-13.6,-9.5,1.8,.,-6.3
COc1ccc(CNC(C)CCc2ccccc2)cc1 (centres undefined),-5.5,-75.3,9.1,.,-66.9*
COC(=O)c1ccc2c(c1O)C(=O)c1ccccc1C2=O,1.6,99.5*,-1.3,-12.5,58.6
O=C(NCCc1cccc(Cl)c1)c1cc2ccccc2oc1=O,-1.5,278.2*,-1.7,.,186.9
O=c1[nH]c(SCc2cccc(F)c2)nc2c1CCCC2,1.5,62.6*,-5.7,-8.3,33.5
O=C(Nc1ccc(Cl)cn1)c1ccc([N+](=O)[O-])o1,-13.4,140.4*,1.0,-0.1,96.5
O=C(NNC(=O)c1cc(-c2ccc(Cl)c(Cl)c2)nc2ccccc12)Nc1ccccc1,4.8,55.7*,-8.3,1.3,42.8
Cc1[nH]c2ccccc2c1C(=O)Cn1c(=O)oc2ccccc21,-4.9,76.1*,-8.8,3.2,33.0
Cc1cc(OCc2cc(C(=O)NC(C)c3cnn(C)c3)no2)cc(C)c1Cl (centres undefined),-14.0,.,6.3,.,.
CCc1ccc(NC2=NCC(c3ccccc3)S2)cc1 (centres undefined),-8.0,56.5*,-8.1,-5.5,35.3
COCCCN1C(=O)c2[nH]nc(-c3ccccc3O)c2C1c1cccc(Cl)c1 (centres undefined),-6.5,71.1*,7.5,0.4,36.1
Cc1ccc(NC(=O)N2CCc3ccccc32)cc1,3.2,62.8*,-6.4,11.9,39.9
CCOc1cccc(CN2CCC(Oc3ccc(C(=O)N4CCCC4)cc3)CC2)c1O,-1.7,.,-0.3,.,.
Cc1ccc(OCC(=O)Nc2ccc(N3CCN(S(C)(=O)=O)CC3)cc2)c(C)c1,-5.8,16.4,-8.2,0.8,11.7
CN(C(=O)c1cccs1)C1(C)CCS(=O)(=O)C1 (centres undefined),11.2,-3.3,1.6,.,-6.7

# Source: PubChem (several laboratories)
